The values that follow come from PubChem BioAssay (NCI).

Where “and” joins values, the source holds several entries; their conditions need not be identical. Identical values can stand only once. The panel holds about 79,000 compounds, 15% with a hit somewhere; the sample as a whole holds those more often. Calls of active or inactive are those of the source. Cut-off read from the data, not from the text of the source: active = growth inhibition above about 70%; inactive = the rest.

Assay [1] is described as follows: NCI Yeast Anticancer Drug Screen. Data for the rad50 strain (AID 155).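 Note: 0% = growth of vehicle-only cultures of the same strain.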 To be noted: S. cerevisiae rad50 strain growth inhibition, active compounds read high. In short, it runs like this:
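Yeast carrying a defined DNA repair defect were exposed to test compounds, and growth was compared with vehicle-treated controls to give percent inhibition.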

Assay [2] in a line: NCI Yeast Anticancer Drug Screen. Data for the mec2-1 strain (AID 157). To be noted: S. cerevisiae mec2-1 strain, active compounds read high. In short, it runs like this: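 Readout is yeast growth inhibition, normalised to vehicle-treated controls, in the mec2-1 strain exposed to compound.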
Assay [3] in a line: NCI Yeast Anticancer Drug Screen. Data for the sgs1 mgt1 strain (AID 161).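 Note: 0% = growth of cultures given vehicle only.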 To be noted: S. cerevisiae sgs1 mgt1 strain, active compounds read high. The procedure, abridged:
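Yeast cells carrying a defined DNA-repair defect were exposed to test compounds. Growth inhibition was measured relative to vehicle-treated controls.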

Assay [4] in a line: NCI Yeast Anticancer Drug Screen. Data for the cln2 rad14 strain (AID 165).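 Note: 0% = growth equal to vehicle treated cultures.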 The note with it: S. cerevisiae cln2 rad14 strain, active compounds read high. The procedure, abridged:
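Relative to vehicle controls, growth inhibition of compound-treated cln2 rad14 yeast was recorded.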

Assay [5] in a line: NCI Yeast Anticancer Drug Screen. Data for the bub3 strain (AID 167). The note with it: S. cerevisiae bub3 mutant strain, active compounds read high. In short, it runs like this: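 Compounds were applied to a genetically altered yeast strain carrying a cell-cycle control defect. Growth inhibition was scored against vehicle-treated controls.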
The nature of assay [6]: NCI Yeast Anticancer Drug Screen. Data for the mlh1 rad18 strain (AID 175). To be noted: S. cerevisiae mlh1 rad18 strain growth inhibition, active compounds read high. In short, it runs like this: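 Test agents were incubated with a yeast strain of defined genotype (DNA damage repair defect). Inhibition of growth was derived by comparison with vehicle-exposed cultures.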
Setting [7] is: at 5.0 µM (retest, dose inferred, filed as 0.5).
[8] abbreviates: at 50.0 µM (retest, dose inferred, filed as 5.0).

Take `O=C([O][Hg][CH2]C1CC(O)CC([CH2][Hg][O]C(=O)c2ccccc2)O1)c1ccccc1` (configuration not stated): the growth inhibition in assay [1] (setting [7]) was 98% (active); in assay [1] (setting [8]) it was 98% (active); in assay [1] (at 50.0 µM), 99% (active); in assay [2] (setting [7]) it was 98% (active); in assay [2] (setting [8]), 99% (active); in assay [2] (at 50.0 µM), 99.2% (active). Besides, the growth inhibition in assay [3] (setting [7]) was 99% (active); in assay [3] (setting [8]) it was 99% (active); in assay [3] (at 50.0 µM), 99.3% (active); in assay [4] (setting [7]), 96% (active); in assay [4] (setting [8]), 97% (active); in assay [4] (at 50.0 µM) it was 97.4% (active). The growth inhibition in assay [5] (setting [7]) was 97% (active); in assay [5] (setting [8]), 99% (active); in assay [5] (at 50.0 µM), 98.5% (active); in assay [6] (setting [7]) it was 99% (active); in assay [6] (setting [8]), 99% (active); in assay [6] (at 50.0 µM), 98.6% (active).

As to `CCCCN(C)CC(C(C)=O)C(c1ccccc1)c1c(O)c2ccccc2oc1=O` (configuration not stated), the growth inhibition in assay [1] (setting [7]) is 32% (inactive); in assay [1] (setting [8]) it was 32% (inactive); in assay [1] (at 50.0 µM), 80.4% (active); in assay [2] (setting [7]) it was 18% (inactive); in assay [2] (setting [8]), 18% (inactive); in assay [2] (at 50.0 µM) it was 78.4% (active). Further, the growth inhibition in assay [3] (setting [7]) is 11% (inactive); in assay [3] (setting [8]) it was 11% (inactive); in assay [3] (at 50.0 µM), 82.3% (active); in assay [4] (setting [7]) it was 6% (inactive); in assay [4] (setting [8]) it was 6% (inactive); in assay [4] (at 50.0 µM) it was 80.2% (active). The growth inhibition in assay [5] (setting [7]) is 15% (inactive); in assay [5] (setting [8]), 15% (inactive); in assay [5] (at 50.0 µM), 81.5% (active); in assay [6] (setting [7]), 22% (inactive); in assay [6] (setting [8]), 22% (inactive); in assay [6] (at 50.0 µM), 85.8% (active).

For `c1cnc2c(c1)ccc1cccnc12`, the growth inhibition was 58% (inactive) and 14% (inactive) in assay [1] (setting [7]); 97% (active) and 99% (active) in assay [1] (setting [8]); 99.5% (active) and 99.2% (active) in assay [1] (at 50.0 µM); 32% (inactive) and 27% (inactive) in assay [2] (setting [7]); 99% (active) in assay [2] (setting [8]); 99.2% (active) and 98.9% (active) in assay [2] (at 50.0 µM). Besides, the growth inhibition is 50% (inactive) and 13% (inactive) in assay [3] (setting [7]); 98% (active) in assay [3] (setting [8]); 98.3% (active) and 99% (active) in assay [3] (at 50.0 µM); 6% (inactive) and -24% (inactive) in assay [4] (setting [7]); 98% (active) and 90% (active) in assay [4] (setting [8]); 98% (active) and 96.2% (active) in assay [4] (at 50.0 µM). Further, the growth inhibition in assay [5] (setting [7]) was 42% (inactive) and 4% (inactive); in assay [5] (setting [8]) it was 98% (active) and 99% (active); in assay [5] (at 50.0 µM), 98.8% (active) and 99% (active); in assay [6] (setting [7]) it was 52% (inactive) and 17% (inactive); in assay [6] (setting [8]), 97% (active) and 98% (active); in assay [6] (at 50.0 µM), 98.8% (active).

With `CCC[CH2][Sn][Cl]`, the growth inhibition in assay [1] (setting [7]) was 99% (active); in assay [1] (setting [8]), 98% (active); in assay [1] (at 50.0 µM), 98.2% (active); in assay [2] (setting [7]), 100% (active); in assay [2] (setting [8]), 98% (active); in assay [2] (at 50.0 µM), 98.7% (active). Besides, the growth inhibition in assay [3] (setting [7]) is 99% (active); in assay [3] (setting [8]) it was 99% (active); in assay [3] (at 50.0 µM), 98.8% (active); in assay [4] (setting [7]), 99% (active); in assay [4] (setting [8]), 98% (active); in assay [4] (at 50.0 µM) it was 97.7% (active). In addition, the growth inhibition in assay [5] (setting [7]) was 99% (active); in assay [5] (setting [8]), 97% (active); in assay [5] (at 50.0 µM) it was 98.1% (active); in assay [6] (setting [7]) it was 99% (active); in assay [6] (setting [8]), 98% (active); in assay [6] (at 50.0 µM), 97.4% (active).

For the compound `O=c1oc2ccccc2c(O)c1C(c1ccc(/C=C/c2ccccc2)cc1)c1c(O)c2ccccc2oc1=O`, the growth inhibition in assay [1] (setting [7]) is 13% (inactive); in assay [1] (setting [8]), 97% (active); in assay [1] (at 50.0 µM), 87.2% (active); in assay [2] (setting [7]), 36% (inactive); in assay [2] (setting [8]) it was 98% (active); in assay [2] (at 50.0 µM) it was 90% (active). Besides, the growth inhibition in assay [3] (setting [7]) was 26% (inactive); in assay [3] (setting [8]), 95% (active); in assay [3] (at 50.0 µM) it was 81.7% (active); in assay [4] (setting [7]), 54% (inactive); in assay [4] (setting [8]), 95% (active); in assay [4] (at 50.0 µM) it was 77.5% (active). The growth inhibition was 52% (inactive) in assay [5] (setting [7]); 97% (active) in assay [5] (setting [8]); 76.7% (active) in assay [5] (at 50.0 µM); 7% (inactive) in assay [6] (setting [7]); 98% (active) in assay [6] (setting [8]); 91.3% (active) in assay [6] (at 50.0 µM).

As for `COc1cc(C(c2c(O)c3ccccc3oc2=O)c2c(O)c3ccccc3oc2=O)cc(OC)c1O`, the growth inhibition in assay [1] (setting [7]) is 4% (inactive); in assay [1] (setting [8]), 20% (inactive); in assay [1] (at 50.0 µM), 75% (active); in assay [2] (setting [7]) it was -2% (inactive); in assay [2] (setting [8]) it was 19% (inactive); in assay [2] (at 50.0 µM), 44.3% (inactive). In addition, the growth inhibition in assay [3] (setting [7]) was -2% (inactive); in assay [3] (setting [8]), 12% (inactive); in assay [3] (at 50.0 µM), 54.7% (inactive); in assay [4] (setting [7]), 0% (inactive); in assay [4] (setting [8]), 0% (inactive); in assay [4] (at 50.0 µM), 70.8% (active). The growth inhibition in assay [5] (setting [7]) is -5% (inactive); in assay [5] (setting [8]) it was -10% (inactive); in assay [5] (at 50.0 µM), 50% (inactive); in assay [6] (setting [7]), -7% (inactive); in assay [6] (setting [8]), 2% (inactive); in assay [6] (at 50.0 µM) it was 90.6% (active).

In the case of `CC(C)COP(=O)(O)OCC(C)C.[Al]`, the growth inhibition is -2% (inactive) in assay [1] (setting [7]); -11% (inactive) in assay [1] (setting [8]); 3.45% (inactive) in assay [1] (at 50.0 µM); -4% (inactive) in assay [2] (setting [7]); -9% (inactive) in assay [2] (setting [8]); 16.6% (inactive) in assay [2] (at 50.0 µM). The growth inhibition in assay [3] (setting [7]) was -5% (inactive); in assay [3] (setting [8]), -4% (inactive); in assay [3] (at 50.0 µM), 3.05% (inactive); in assay [4] (setting [7]), -1% (inactive); in assay [4] (setting [8]), 3% (inactive); in assay [4] (at 50.0 µM), -12.1% (inactive). Besides, the growth inhibition in assay [5] (setting [7]) was 1% (inactive); in assay [5] (setting [8]), 31% (inactive); in assay [5] (at 50.0 µM), -0.75% (inactive); in assay [6] (setting [7]), -2% (inactive); in assay [6] (setting [8]) it was -10% (inactive); in assay [6] (at 50.0 µM), 18.2% (inactive).

With `CCC(C)N1CN(c2ccccc2)C2(CCN(CC3COc4ccccc4O3)CC2)C1=O` (configuration not stated), the growth inhibition was 1% (inactive) in assay [1] (setting [7]); -7% (inactive) in assay [1] (setting [8]); -5.3% (inactive) in assay [1] (at 50.0 µM); -5% (inactive) in assay [2] (setting [7]); 1% (inactive) in assay [2] (setting [8]); 4.4% (inactive) in assay [2] (at 50.0 µM). Moreover, the growth inhibition in assay [3] (setting [7]) was 18% (inactive); in assay [3] (setting [8]), 9% (inactive); in assay [3] (at 50.0 µM), 18.2% (inactive); in assay [4] (setting [7]) it was 11% (inactive); in assay [4] (setting [8]), 13% (inactive); in assay [4] (at 50.0 µM) it was 8.65% (inactive). Further, the growth inhibition in assay [5] (setting [7]) is 9% (inactive); in assay [5] (setting [8]), 32% (inactive); in assay [5] (at 50.0 µM), 66.7% (inactive); in assay [6] (setting [7]), -26% (inactive); in assay [6] (setting [8]) it was 6% (inactive); in assay [6] (at 50.0 µM), 12.6% (inactive).

For the compound `O=[N+]([O-])C(Br)(Br)CCC(Br)(Br)[N+](=O)[O-]`, the growth inhibition in assay [1] (setting [7]) is 99% (active); in assay [1] (setting [8]), 99% (active); in assay [1] (at 50.0 µM) it was 99.5% (active); in assay [2] (setting [7]), 99% (active); in assay [2] (setting [8]) it was 100% (active); in assay [2] (at 50.0 µM), 99.8% (active). Further, the growth inhibition in assay [3] (setting [7]) was 99% (active); in assay [3] (setting [8]), 99% (active); in assay [3] (at 50.0 µM) it was 52.4% (inactive); in assay [4] (setting [7]), 100% (active); in assay [4] (setting [8]), 99% (active); in assay [4] (at 50.0 µM), 81.3% (active). The growth inhibition is 100% (active) in assay [5] (setting [7]); 100% (active) in assay [5] (setting [8]); 99.7% (active) in assay [5] (at 50.0 µM); 99% (active) in assay [6] (setting [7]); 99% (active) in assay [6] (setting [8]); 99.5% (active) in assay [6] (at 50.0 µM).
